# Data reported in PubChem BioAssay (NCATS).
# Records with an inconclusive call do not appear. A call without a number means that no potency is given here. Active and inactive are the calls of the source. Calls follow the shape of the dose curve; as a rule, active = well fitted cell-killing curve with a large enough effect; inconclusive = small, poorly fitted or top-dose-only effect; inactive = no such curve, though single readings can be large or run the other way.
# Assay: qHTS of pediatric cancer cell lines to identify multiple opportunities for drug repurposing: Primary screen for Rh30 cells (AID 1347107); also: nearly all actives have a fitted effect of over 75% in size
# Conditions: Rh30 rhabdomyosarcoma viability, CellTiter-Glo luminescence, 48 h; series mostly up to 46 µM
# Summary of the method: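 Cells (500-1,000/well) in growth media were settled 5 h at 37 degrees C, then given compounds for 48 h. Viability was read as CellTiter-Glo luminescence. Primary runs used MIPE at 11 points (0.78 nM-46 µM) and NPC at 8 points (0.59 nM-46 µM); follow-ups used 11 points.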
# Potency is read from the fitted curve at half-maximal effect.
row,Compound,Potency
1,Cc1onc(-c2c(Cl)cccc2Cl)c1C(=O)Cl,inactive
2,CCOC(=O)Oc1ccc(CCNC(=O)[C@H](CCSC)NC(C)=O)cc1OC(=O)OCC,inactive
3,O=[N+]([O-])c1nccn1CO[C@@H](CO)[C@H](O)CO,inactive
4,NS(=O)(=O)c1ccc(N2CCCCS2(=O)=O)cc1,inactive
5,CCOC(=O)c1ccc(NC(=O)CN2CCCCC2)cc1,inactive
6,Cc1c(F)cc2c(=O)c(C(=O)O)cn3c2c1CCC3C (stereo unspecified),inactive
7,CC(C)(C)NCC(O)COc1ccccc1OCC1CCCO1 (stereo unspecified),inactive
8,Cc1ccc(O)cc1,inactive
9,CCCCC(CC)CNC(=O)CC(C)OC(=O)CCC(=O)O (stereo unspecified),inactive
10,CCN(CC)CC(=O)OCC(=O)[C@@]1(O)CC[C@H]2[C@@H]3CCC4=CC(=O)CC[C@]4(C)[C@H]3[C@@H](O)C[C@@]21C,inactive
11,OCCCc1ccccc1,inactive
12,O=C(CCCCC(=O)Nc1c(I)cc(I)c(C(=O)O)c1I)Nc1c(I)cc(I)c(C(=O)O)c1I,inactive
13,Cc1cccc(OCC(O)CNC(C)(C)C)c1C (stereo unspecified),inactive
14,CC(=O)Nc1c(I)c(NC(C)=O)c(I)c(C(=O)O)c1I,inactive
15,CC(C)(Oc1ccc(Cl)cc1)C(=O)OCCCOC(=O)C(C)(C)Oc1ccc(Cl)cc1,inactive
16,CCOC(=O)O[C@]1(C(=O)OCCl)CC[C@H]2[C@@H]3CCC4=CC(=O)C=C[C@]4(C)[C@H]3[C@@H](O)C[C@@]21C,inactive

row,Compound,Potency
1,C[C@H]1C[C@H](O)c2ccsc2S1(=O)=O,inactive
2,CCN(CC)CC(=O)Oc1ccc(NC(C)=O)cc1,inactive
3,COC(=O)c1cc(Cl)c(NC(C)=O)cc1OC,inactive
4,C[N+]1(C)CCC(OC(=O)C(O)(c2ccccc2)C2CCCC2)C1 (stereo unspecified),inactive
5,CCOC(=O)C(O)c1ccccc1 (stereo unspecified),inactive
6,CCN1CCCC1CN (stereo unspecified),inactive
7,Cc1cc2nc3ccc(=[N+](C)C)cc-3sc2cc1N,15 µM (active)
8,CCOC(=O)OCC/C(SC(=O)OCC)=C(\C)N(C=O)Cc1cnc(C)nc1N,inactive
9,CCN(CC)CCN,inactive
10,CC(C)C(=O)Nc1cccc(C(F)(F)F)c1,inactive
11,CC(C)NCCCC1(C(N)=O)c2ccccc2-c2ccccc21,inactive
12,Oc1ccccc1-c1nnco1,inactive
13,CN=C(N)NC(=O)Nc1c(C)cccc1C,inactive
14,Cc1cc(=O)oc2cc(O[C@@H]3SC[C@@H](O)[C@H](O)[C@H]3O)ccc12,inactive
15,CN1C(=O)c2ccccc2C1=O,inactive
16,O=C(C1CCCCC1)N1CC(=O)N2CCCc3ccccc3C2C1 (stereo unspecified),inactive

# Assay: qHTS of pediatric cancer cell lines to identify multiple opportunities for drug repurposing: Primary screen for Rh41 cells (AID 1347108); also: nearly all actives have a fitted effect of over 70% in size
# Conditions: Rh41 rhabdomyosarcoma viability, CellTiter-Glo luminescence, 48 h; series mostly up to 46 µM
# Summary of the method: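 Readout: CellTiter-Glo luminescence, 48 h treatment. Controls DMSO (neutral) and bortezomib 2.3 µM final (positive). Potency and efficacy taken from primary-screen concentration-response curves.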
row,Compound,Potency
1,Cc1onc(-c2c(Cl)cccc2Cl)c1C(=O)Cl,inactive
2,CCOC(=O)Oc1ccc(CCNC(=O)[C@H](CCSC)NC(C)=O)cc1OC(=O)OCC,inactive
3,O=[N+]([O-])c1nccn1CO[C@@H](CO)[C@H](O)CO,inactive
4,NS(=O)(=O)c1ccc(N2CCCCS2(=O)=O)cc1,inactive
5,O=C(O)CCC(=O)OC[C@@H](NC(=O)C(Cl)Cl)[C@H](O)c1ccc([N+](=O)[O-])cc1,inactive
6,CC(=O)c1ccc(O)c(C(N)=O)c1,inactive
7,O=C1c2ccccc2CCc2ccccc21,inactive
8,CCOC(=O)c1ccc(NC(=O)CN2CCCCC2)cc1,inactive
9,Cc1c(F)cc2c(=O)c(C(=O)O)cn3c2c1CCC3C (stereo unspecified),inactive
10,CC(C)(C)NCC(O)COc1ccccc1OCC1CCCO1 (stereo unspecified),inactive
11,Cc1ccc(O)cc1,inactive
12,CCCCC(CC)CNC(=O)CC(C)OC(=O)CCC(=O)O (stereo unspecified),inactive
13,CCN(CC)CC(=O)OCC(=O)[C@@]1(O)CC[C@H]2[C@@H]3CCC4=CC(=O)CC[C@]4(C)[C@H]3[C@@H](O)C[C@@]21C,inactive
14,OCCCc1ccccc1,inactive
15,O=C(CCCCC(=O)Nc1c(I)cc(I)c(C(=O)O)c1I)Nc1c(I)cc(I)c(C(=O)O)c1I,inactive
16,Cc1cccc(OCC(O)CNC(C)(C)C)c1C (stereo unspecified),inactive
17,Cc1ccc(C(=O)C(=O)O)cc1C,inactive
18,CC(=O)Nc1c(I)c(NC(C)=O)c(I)c(C(=O)O)c1I,inactive
19,CC(C)(Oc1ccc(Cl)cc1)C(=O)OCCCOC(=O)C(C)(C)Oc1ccc(Cl)cc1,inactive
20,O=C(CO)[C@@H](O)[C@H](O)[C@@H](O)CO,inactive

row,Compound,Potency
1,CCOC(=O)O[C@]1(C(=O)OCCl)CC[C@H]2[C@@H]3CCC4=CC(=O)C=C[C@]4(C)[C@H]3[C@@H](O)C[C@@]21C,inactive
2,C[C@H]1C[C@H](O)c2ccsc2S1(=O)=O,inactive
3,CCN(CC)CC(=O)Oc1ccc(NC(C)=O)cc1,inactive
4,COC(=O)c1cc(Cl)c(NC(C)=O)cc1OC,inactive
5,C[N+]1(C)CCC(OC(=O)C(O)(c2ccccc2)C2CCCC2)C1 (stereo unspecified),inactive
6,CCOC(=O)C(O)c1ccccc1 (stereo unspecified),inactive
7,CCN1CCCC1CN (stereo unspecified),inactive
8,Cc1cc2nc3ccc(=[N+](C)C)cc-3sc2cc1N,5.96 µM (active)
9,CCOC(=O)OCC/C(SC(=O)OCC)=C(\C)N(C=O)Cc1cnc(C)nc1N,inactive
10,CCN(CC)CCN,inactive
11,CC(C)(C)c1nnc(NS(=O)(=O)c2ccccc2)s1,inactive
12,CC(C)C(=O)Nc1cccc(C(F)(F)F)c1,inactive
13,CC(C)NCCCC1(C(N)=O)c2ccccc2-c2ccccc21,inactive
14,Oc1ccccc1-c1nnco1,inactive
15,CN=C(N)NC(=O)Nc1c(C)cccc1C,inactive
16,Cc1cc(=O)oc2cc(O[C@@H]3SC[C@@H](O)[C@H](O)[C@H]3O)ccc12,inactive
17,CN1C(=O)c2ccccc2C1=O,inactive
18,CCN1CCN(C(=O)N[C@@H](C(=O)N[C@@H]2C(=O)N3[C@@H]2SC(C)(C)[C@H]3C(=O)O)c2ccccc2)C(=O)C1=O,inactive
19,O=C(C1CCCCC1)N1CC(=O)N2CCCc3ccccc3C2C1 (stereo unspecified),inactive
